Records with an inconclusive call do not appear. Active and inactive are the calls of the source. Unless noted, calls follow the shape of the dose curve; as a rule, active = well fitted curve in the direction sought with a large enough effect; inconclusive = small, poorly fitted or top-dose-only effect, or another doubt; inactive = no such curve, though single readings can be large; an effect the other way counts as inactive or inconclusive.
Assays:
[1] = Confirmation and Secondary Assay for Modulators of Hemoglobin Beta Chain Splicing at IVS2 654 locus (AID 910);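 also: per-well total GFP intensity by laser scanning cytometry after 2-day treatment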
Method in brief: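 HeLa cells stably carrying EGFP interrupted by mutant beta-globin IVS2-654 intron (CMV-driven) were treated with compound for 2 days at 37C; corrected splicing was scored as total peak GFP intensity per well (488 nm excitation, 500-520 nm emission).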

[2] = Confirmation and Secondary Assay for Modulators of Hemoglobin Beta Chain Splicing at IVS2 705 locus (AID 930);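 also: HeLa cells stably expressing the EGFP-705 splicing reporter; GFP fluorescence per well restored by corrected splicing of the IVS2-705 intron in EGFP; series mostly up to about 46 µM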
Method in brief: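 Fluorescence gain (488 nm laser, 500-520 nm PMT) reflects restored correct splicing of a mutant IVS2-705 intron inside EGFP in stably transfected HeLa cells after 2-day compound treatment.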

[3] = biological target: Guanine nucleotide-binding protein G(i) subunit alpha-1 (Homo sapiens) (UniProt P63096); assay: qHTS Assay for Inhibitors of RGS12 GoLoco Motif Activity (Green Fluorophore) (AID 879);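 also: negative values mean loss of peptide binding seen as reduced polarization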
Guanine nucleotide-binding protein G(i) subunit alpha-1 (Homo sapiens), sequence (P63096 whole entry, looked up): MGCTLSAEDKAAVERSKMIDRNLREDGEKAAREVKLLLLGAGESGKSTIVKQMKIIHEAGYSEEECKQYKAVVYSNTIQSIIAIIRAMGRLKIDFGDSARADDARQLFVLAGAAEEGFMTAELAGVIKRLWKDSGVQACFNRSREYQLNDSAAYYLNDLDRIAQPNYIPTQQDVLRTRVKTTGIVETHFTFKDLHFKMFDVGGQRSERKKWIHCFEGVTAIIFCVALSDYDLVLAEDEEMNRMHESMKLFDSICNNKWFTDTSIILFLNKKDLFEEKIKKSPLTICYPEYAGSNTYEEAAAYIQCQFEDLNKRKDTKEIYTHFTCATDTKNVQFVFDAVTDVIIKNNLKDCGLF
Method in brief: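 Fluorescence polarization assay: 50 nM Gαi1 with 10 nM FITC-labeled RGS12 GoLoco peptide in 10 mM Tris pH 7.5, 150 mM NaCl, 0.1 mM GDP, 0.05% NP40, 10 min at room temperature with compound.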

[4] = qHTS Assay for Identification of Small Molecule Agonists for Thrombopoietin (TPO) Signaling Pathway (AID 917)
Method in brief: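 Luminescence from a Glycoprotein IIb promoter–driven luciferase reporter served as read-out in murine Ba/F3 cells carrying the human TPO receptor. Cells, deprived of IL-3 overnight, received compounds with 26 pM TPO and were incubated 24 hrs at 37 C.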

[5] = biological target: Muscarinic acetylcholine receptor M1 (Rattus norvegicus) (UniProt P08482); assay: qHTS Assay for Antagonists of Acetylcholine Muscarinic M1 Receptor: Measurement of IP-One Response (AID 944); also: nearly all actives have a fitted effect of over 75% in size
Muscarinic acetylcholine receptor M1 (Rattus norvegicus), sequence (P08482 whole entry, looked up): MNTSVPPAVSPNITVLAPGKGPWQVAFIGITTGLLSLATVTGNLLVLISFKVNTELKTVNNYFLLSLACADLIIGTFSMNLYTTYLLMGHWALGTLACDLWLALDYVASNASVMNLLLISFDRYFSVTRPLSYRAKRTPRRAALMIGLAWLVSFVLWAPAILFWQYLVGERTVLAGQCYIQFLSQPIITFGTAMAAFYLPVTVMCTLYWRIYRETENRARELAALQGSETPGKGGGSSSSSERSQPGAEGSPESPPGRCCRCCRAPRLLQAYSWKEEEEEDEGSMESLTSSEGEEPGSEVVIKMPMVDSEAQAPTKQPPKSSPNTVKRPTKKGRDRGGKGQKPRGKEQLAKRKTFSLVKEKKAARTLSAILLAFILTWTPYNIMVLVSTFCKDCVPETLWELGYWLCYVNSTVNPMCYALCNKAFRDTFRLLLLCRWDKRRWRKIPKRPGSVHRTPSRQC
Method in brief: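 CHO cells stably expressing rat M1, pretreated 10 min with compound, then stimulated 30 min with carbachol at EC80 (200 nM) in LiCl-containing buffer pH 7.4; IP1 accumulation read by HTRF competition (665/620 nm).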

[6] = biological target: Pyruvate kinase (Leishmania mexicana) (UniProt Q27686); assay: qHTS Validation Assay for Inhibitors of Leishmania Mexicana Pyruvate Kinase (AID 945)
Pyruvate kinase (Leishmania mexicana), sequence (Q27686 2-499 E452W): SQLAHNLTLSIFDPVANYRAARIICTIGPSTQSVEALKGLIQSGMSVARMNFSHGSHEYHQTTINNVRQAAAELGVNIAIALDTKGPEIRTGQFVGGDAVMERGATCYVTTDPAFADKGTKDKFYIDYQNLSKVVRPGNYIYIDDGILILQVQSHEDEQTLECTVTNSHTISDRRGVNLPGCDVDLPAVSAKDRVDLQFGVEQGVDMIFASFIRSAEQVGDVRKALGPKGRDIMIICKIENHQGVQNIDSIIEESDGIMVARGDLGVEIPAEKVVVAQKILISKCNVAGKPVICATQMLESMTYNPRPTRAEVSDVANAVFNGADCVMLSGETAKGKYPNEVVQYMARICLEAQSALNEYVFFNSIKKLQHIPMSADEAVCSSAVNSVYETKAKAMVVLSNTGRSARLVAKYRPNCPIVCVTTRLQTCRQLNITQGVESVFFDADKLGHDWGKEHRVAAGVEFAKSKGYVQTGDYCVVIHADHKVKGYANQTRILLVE
Method in brief: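 Compounds are tested as eight-point concentration series. Reactions contain 0.2 nM LmPYK E451W, 0.5 mM PEP, 0.1 mM ADP, 7 mM MgCl2 and 50 mM KCl at pH 7.2, run 1 h at room temperature, then read by PKLight luminescence.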

[7] = biological target: Pyruvate kinase PKM (Homo sapiens) (UniProt P14618); assay: qHTS Assay for Activators of Human Muscle Pyruvate Kinase (AID 954; active = well fitted curve in the direction sought with a large enough effect, not every such curve was filed as active)
Pyruvate kinase PKM (Homo sapiens), sequence (P14618 whole entry, looked up): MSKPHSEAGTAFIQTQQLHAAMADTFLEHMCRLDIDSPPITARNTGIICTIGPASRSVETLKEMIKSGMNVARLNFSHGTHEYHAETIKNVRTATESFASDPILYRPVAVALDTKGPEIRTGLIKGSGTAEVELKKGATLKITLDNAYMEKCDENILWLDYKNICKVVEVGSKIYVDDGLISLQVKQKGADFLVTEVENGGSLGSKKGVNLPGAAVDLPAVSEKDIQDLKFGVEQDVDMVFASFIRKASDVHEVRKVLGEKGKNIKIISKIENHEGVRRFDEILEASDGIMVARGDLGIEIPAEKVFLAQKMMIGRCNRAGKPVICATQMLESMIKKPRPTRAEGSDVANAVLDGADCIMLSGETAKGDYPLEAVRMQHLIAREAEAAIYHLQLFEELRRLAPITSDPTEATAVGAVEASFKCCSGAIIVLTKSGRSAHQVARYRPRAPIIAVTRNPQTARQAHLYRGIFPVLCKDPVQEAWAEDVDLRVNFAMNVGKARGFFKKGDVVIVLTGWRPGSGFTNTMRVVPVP
Method in brief: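 Reaction: 0.1 nM purified PKM2 with 0.5 mM phosphoenolpyruvate and 0.1 mM ADP, room temperature, 1 h. Readout: luciferase-based ATP luminescence after stop reagent. Activators judged against a 0.3 nM enzyme column.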

[8] = biological target: Alpha-galactosidase A (Homo sapiens) (UniProt P06280); assay: Counterscreen for Glucocerebrosidase Inhibitors: qHTS Assay for Human alpha-Galactosidase at pH 4.5 (AID 992)
Alpha-galactosidase A (Homo sapiens), sequence (P06280 whole entry, looked up): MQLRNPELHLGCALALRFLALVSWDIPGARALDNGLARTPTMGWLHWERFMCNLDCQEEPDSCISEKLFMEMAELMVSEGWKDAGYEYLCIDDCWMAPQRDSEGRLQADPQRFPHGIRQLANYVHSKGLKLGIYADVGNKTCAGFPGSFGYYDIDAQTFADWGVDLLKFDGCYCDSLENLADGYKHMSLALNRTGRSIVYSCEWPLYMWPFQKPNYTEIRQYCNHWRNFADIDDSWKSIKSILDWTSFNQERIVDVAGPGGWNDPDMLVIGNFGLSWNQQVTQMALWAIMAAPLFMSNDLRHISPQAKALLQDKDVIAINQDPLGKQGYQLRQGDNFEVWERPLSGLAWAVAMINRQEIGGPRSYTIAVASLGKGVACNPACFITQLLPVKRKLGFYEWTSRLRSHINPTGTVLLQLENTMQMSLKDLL
Method in brief: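 Concentration-response curves (0.7 nM to 77 uM final) were modeled with the Hill equation to give AC50. Reactions: 2 nM enzyme, 80 uM fluorogenic alpha-galactoside, pH 4.5 citric acid buffer, 20 min, room temperature.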

[9] = biological target: alpha-glucosidase (Oryza sativa, rice) (UniProt Q653V4); assay: Counterscreen for Glucocerebrosidase Inhibitors: qHTS Assay for Rice alpha-Glucosidase at pH 5.0 (AID 997)
Method in brief: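 Rice alpha-glucosidase (4 nM final) with 400 uM 4-methylumbelliferyl-alpha-D-glucopyranoside in citrate buffer pH 5.0, 20 min at room temperature, stopped at pH 10; fluorescence 365/440 nm, compounds 0.7 nM–77 uM, AC50 from Hill fits.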

Measured: Potency

CN(C)c1ccc(-c2nc(Nc3ccncc3)c3ccccc3n2)cc1
inactive: [1] | [2]

C[C@H](Oc1ccc(Oc2cnc3ccc(Cl)cc3n2)cc1)C(=O)O
not listed: [1] | [2]
inactive: all other assays above

Source: PubChem BioAssay (NCATS)
